Sampled rows, rich in hits. Any-hit rate of the full collection: about 4.2%.
CCHF vOTU inh: blocks the CCHF virus ovarian tumor domain protease. CCHFV vOTU protease, Pep-AMC fluorescence. inhibition, % at 11.5 µM. 370,000 compounds, 0.55% hits. AID 651958; in the data active = inhibition above about 30%; also: 0% = vehicle wells with enzyme and 100% = no enzyme wells
GDH-TPI counter-1: inhibits GDH-TPI coupling enzymes, artifact for Mtb FBA screen | inhibition, % at 4.8 µM | 360,000 compounds, 1.2% hits | GDH-TPI coupled enzyme counterscreen, NADH absorbance | AID 588335; in the data active = inhibition above about 30%;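 also: 0% = DMSO wells and 100% = wells lacking the enzyme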
Mtb FBA inh: Mtb fructose-bisphosphate aldolase inhibition | inhibition, % at 1 µM | P9WQA3 | AID 588726 | purified M. tuberculosis FBA, fluorescence read-out | 360,000 compounds, 2.3% hits;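 also: 0% = vehicle and 100% = reference inhibitor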
Target sequence (P9WQA3 whole entry, looked up): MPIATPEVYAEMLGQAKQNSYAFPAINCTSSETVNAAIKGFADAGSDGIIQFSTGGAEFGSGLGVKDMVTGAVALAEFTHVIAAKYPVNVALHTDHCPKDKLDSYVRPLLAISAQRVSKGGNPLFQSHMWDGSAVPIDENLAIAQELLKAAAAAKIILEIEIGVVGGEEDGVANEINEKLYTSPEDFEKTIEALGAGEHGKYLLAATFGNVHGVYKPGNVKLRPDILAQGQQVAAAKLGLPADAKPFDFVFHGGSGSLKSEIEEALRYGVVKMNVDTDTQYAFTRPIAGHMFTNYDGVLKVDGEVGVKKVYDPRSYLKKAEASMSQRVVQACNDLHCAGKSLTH
RecA intein inh: inhibitors of M. tuberculosis RecA intein splicing. P9WHJ3. cell-free RecA intein splicing, fluorescence. inhibition, % (test concentration not listed). 290,000 compounds, 0.75% hits; in the data active = inhibition above about 30%;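 also: 0% = vehicle wells and 100% = reference inhibitor control wells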
Mtb FBA inh conf: Mtb FBA inhibition, confirmed | shares compounds with Mtb FBA inh | purified M. tuberculosis FBA, fluorescence read-out | inhibition, % at 1 µM | 5,600 compounds, 78% hits;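 also: 0% = vehicle wells and 100% = reference inhibitor wells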
GDH-TPI counter-2: inhibits GDH-TPI coupling enzymes, flagging Mtb FBA hits; 5,600 compounds, 81% hits; GDH-TPI coupled enzyme counterscreen, fluorescence; inhibition, % at 1 µM; shares compounds with Mtb FBA inh; in the data active = inhibition above about 10%
The depositor's hits bear a star; . = no result given; + = active, no number. Rule as the data show it, unless noted: active = inhibition above about 27%; inactive = the rest.

SMILES	CCHF vOTU inh	GDH-TPI counter-1	Mtb FBA inh	RecA intein inh	Mtb FBA inh conf	GDH-TPI counter-2
CCn1c(=O)c2cc(C(=O)NCCOC)sc2c2ccccc21	-19	21	51*	-1	57*	43*
Cc1c(OCC(=O)NCCCN2CCOCC2)ccc2c1oc(=O)c1ccccc12	-18	7	47*	0	98*	68*
Cc1c(NC(=O)C2CCCN(S(=O)(=O)c3c(C(C)C)cc(C(C)C)cc3C(C)C)C2)c(=O)n(-c2ccccc2)n1C (stereo not given)	16	.	.	.	.	.
c1ccc2c(c1)[nH]c1c(N3CCOCC3)ncnc12	-5	20	13	-1	.	.
CCOC(=O)c1cc(=O)nc(N)s1	-5	4	1	.	.	.
O=C(CN1CCN(S(=O)(=O)c2ccc(F)cc2)CC1)Nc1ccc(F)cc1F	6	-8	4	11	.	.
COc1cc2ccnc(C=NO)c2cc1OC	-41	13	42*	.	122*	95*
COC(=O)C1(C)NC(=O)c2ccccc2N1 (stereo not given)	-36	0	30*	0	39*	42*
CCCCNc1nc2sc3c(c2c(=O)n1-c1cccc(Cl)c1)CCN(C)C3	-19	21	52*	-6	190*	140*
CCCSc1nnc(NC(=O)c2sc3nc(-c4cccs4)ccc3c2N)s1	-7	37*	43*	-25	153*	116*
O=C(NCCCN1CCOCC1)c1ccc2c(c1)N(Cc1ccccc1)C(=O)c1ccccc1S2	-18	9	-1	1	.	.
CCOc1ccc(C2C(C#N)=C(N)Oc3nc[nH]c(=O)c32)cc1OC (stereo not given)	1	3	2	-4	.	.
Cc1cccc2c(=O)n(C(=O)c3ccccc3)c(N)nc12	11	-3	4	.	.	.
C/C(=N/OC(=O)c1ccc(Cl)cc1Cl)c1oc(C)nc1C	-8	3	2	1	.	.
NC(=O)c1ccsc1NC(=O)COC(=O)c1cc(Cl)ccc1O	2	4	10	1	.	.
CCc1ccccc1N(C(=O)c1snc(C(N)=O)c1N)C(C(=O)NCC1CCCO1)c1ccc(C)o1 (stereo not given)	-49	9	49*	2	10	-3
c1ccc(-c2oc3ncnc(NCCCN4CCOCC4)c3c2-c2ccccc2)cc1	-15	22	48*	2	-3	-1
CC1(C)Oc2ccc3ccc(=O)oc3c2[C@@H](O)[C@@H]1O	-35	18	59*	.	38*	27*
NCCc1ccn[nH]1	-4	0	0	.	.	.
O=C(NCc1ccc(Cl)cc1)c1cnn2ccccc12	0	6	38*	0	2	-4
COc1cccc(NC(=O)CCN2C(=O)C3CC=CCC3C2=O)c1 (stereo not given)	-8	6	0	0	.	.
CCOc1ccccc1NC(=O)CSc1nc2nc(-c3cccs3)cc(C(F)(F)F)c2c(=O)[nH]1	-3	13	58*	-5	73*	50*
COc1cc(OC)cc(C(=O)NC(C(=O)N2CCc3ccccc3C2)C(C)C)c1 (stereo not given)	9	-15	-1	1	.	.
CN(CC(=O)Nc1cccc(F)c1)C(=O)C1(c2ccccc2)CC1	7	4	3	.	.	.
O=c1nc(-c2ccccc2)n(-c2ccccc2)[nH]1	-3	-4	39*	1	157*	129*
SMILES	CCHF vOTU inh	GDH-TPI counter-1	Mtb FBA inh	RecA intein inh	Mtb FBA inh conf	GDH-TPI counter-2
Cc1cc(C)n2nc(NCc3cccc(Br)c3)nc2n1	-12	1	58*	9	70*	52*
CCCCn1c(NC(=O)c2ccc(Br)o2)c(C(=O)OCC)c2nc3ccccc3nc21	-65	11	58*	-25	+	179*
Cc1csc(NC(=O)c2ccccc2O)n1	-36	21	66*	2	99*	85*
NC(=O)c1c(NC(=O)C(=O)N2CCOCC2)sc2c1CCC2	4	20	33*	-5	117*	89*
COC(=O)C1CCN(S(=O)(=O)c2c[nH]c(=O)[nH]c2=O)CC1	1	12	1	.	.	.
COc1ccc2oc(C(=O)OCC(=O)N3CCN(S(=O)(=O)c4ccc(C)cc4)CC3)c(C)c2c1	-5	-2	23	3	.	.
Nc1nc(SCC(=O)NC2CCCCC2)n[nH]1	-3	-4	1	-2	.	.
COc1ccccc1N1CCN(C(=O)c2cc3c(=O)n4cccc(C)c4nc3s2)CC1	-31	15	41*	.	+	180*
CN(Cc1ccccc1)C(=O)c1csc([C@@H]2O[C@H](CO)[C@H](O)[C@H](O)[C@H]2O)n1	-6	8	-1	.	.	.

Bioassay records: PubChem, several laboratories
